In PubChem BioAssay (NCATS):
Values joined by “and” are separate entries in the source; they are usually repeats but may differ in a detail not shown here. Identical values can stand only once. Results filed as inconclusive are left out. A call without a number means that no potency is given here. More than one record can exist for a structure, and the calls need not agree. Active and inactive are the calls of the source. Unless noted, calls follow the shape of the dose curve; as a rule, active = well fitted curve in the direction sought with a large enough effect; inconclusive = small, poorly fitted or top-dose-only effect, or another doubt; inactive = no such curve, though single readings can be large; an effect the other way counts as inactive or inconclusive. Peptide text beside a SMILES is read from it.

Columns and labels:
[1] = target: Calcium and integrin-binding protein 1 (Homo sapiens) (UniProt Q99828); assay: Primary qHTS for Identification of Calcium Integrin Binding Protein 1 (CIB1) Competitor (AID 1508620); also: potency is read from the fitted curve at half-maximal effect
Chain of Calcium and integrin-binding protein 1 (Homo sapiens) (Q99828 whole entry, looked up): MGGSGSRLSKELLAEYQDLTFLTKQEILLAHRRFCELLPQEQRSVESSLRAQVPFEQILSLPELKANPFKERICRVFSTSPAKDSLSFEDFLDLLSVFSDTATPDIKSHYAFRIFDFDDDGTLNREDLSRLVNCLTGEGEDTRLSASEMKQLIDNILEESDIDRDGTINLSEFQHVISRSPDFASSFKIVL
Procedure, shortened: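 CIB1-GST (1 uM final) and compound incubated 15 min at room temperature before adding FITC-alphaIIb peptide tracer (100 nM final). Competition for binding read by fluorescence polarization (ex 480, em 540) after another 15 min at room temperature.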

[2] = Counterscreen qHTS for small molecule stabilizers of the endoplasmic reticulum resident proteome: GLuc-NoTag assay (AID 1508627); also: potency is read from the fitted curve at half-maximal effect
Procedure, shortened: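 Luminescence of Gaussia luciferase secreted into the medium (coelenterazine, 0.07x final, unlysed cells) was the read-out. Human SH-SY5Y neuroblastoma cells constitutively secreting untagged GLuc received compound for 19 h, then 100 nM thapsigargin for 4 h.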

[3] = Cell Viability qHTS for small molecule stabilizers of the endoplasmic reticulum resident proteome (AID 1508629); details: cell viability counter-screen, 100 nM thapsigargin for final 4 h;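 also: human SH-SY5Y neuroblastoma cells carrying the GLuc-SERCaMP reporter; compound exposure about 46 h in total before the viability read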
[4] = target: Cytochrome P450 2D6 (Homo sapiens) (UniProt P10635); assay: Cytochrome P450 family 2 subfamily D member 6 (CYP2D6) small molecule antagonists: luciferase biochemical (cell-free) qHTS assay (AID 1645840; active = well fitted curve in the direction sought with a large enough effect in the repeat runs; an effect the other way counts as inactive or inconclusive; also: nearly all actives have a fitted effect of over 55% in size; also: potency is read from the fitted curve at half-maximal effect)
Chain of Cytochrome P450 2D6 (Homo sapiens) (P10635 whole entry, looked up): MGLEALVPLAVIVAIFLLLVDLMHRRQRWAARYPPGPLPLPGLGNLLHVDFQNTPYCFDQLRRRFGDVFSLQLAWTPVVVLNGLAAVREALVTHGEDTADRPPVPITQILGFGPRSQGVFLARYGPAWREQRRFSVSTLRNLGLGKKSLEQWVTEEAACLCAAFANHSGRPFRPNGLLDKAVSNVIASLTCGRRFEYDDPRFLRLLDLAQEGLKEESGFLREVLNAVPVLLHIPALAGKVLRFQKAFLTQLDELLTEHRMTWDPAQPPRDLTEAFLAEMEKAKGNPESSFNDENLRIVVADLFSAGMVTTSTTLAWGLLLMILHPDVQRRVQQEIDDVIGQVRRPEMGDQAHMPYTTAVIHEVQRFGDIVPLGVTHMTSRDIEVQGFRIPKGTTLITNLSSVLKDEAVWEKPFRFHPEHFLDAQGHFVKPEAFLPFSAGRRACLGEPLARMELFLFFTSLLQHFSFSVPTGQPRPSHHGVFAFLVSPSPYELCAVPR
Procedure, shortened: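 P450-Glo luminescent screen: recombinant CYP2D6 enzyme–proluciferin substrate mix preincubated with compound 10 min at room temperature, then NADPH regeneration added for 1 h at room temperature. Detection reagent added for 20 min; luciferin light read as relative luminescence units.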

[5] = target: Cytochrome P450 2C9 (Homo sapiens) (UniProt P11712); assay: Cytochrome P450 family 2 subfamily C member 9 (CYP2C9) small molecule antagonists: luciferase biochemical (cell-free) qHTS assay (AID 1645842; active = well fitted curve in the direction sought with a large enough effect in the repeat runs; an effect the other way counts as inactive or inconclusive; also: nearly all actives have a fitted effect of over 55% in size; also: potency is read from the fitted curve at half-maximal effect)
Chain of Cytochrome P450 2C9 (Homo sapiens) (P11712 whole entry, looked up): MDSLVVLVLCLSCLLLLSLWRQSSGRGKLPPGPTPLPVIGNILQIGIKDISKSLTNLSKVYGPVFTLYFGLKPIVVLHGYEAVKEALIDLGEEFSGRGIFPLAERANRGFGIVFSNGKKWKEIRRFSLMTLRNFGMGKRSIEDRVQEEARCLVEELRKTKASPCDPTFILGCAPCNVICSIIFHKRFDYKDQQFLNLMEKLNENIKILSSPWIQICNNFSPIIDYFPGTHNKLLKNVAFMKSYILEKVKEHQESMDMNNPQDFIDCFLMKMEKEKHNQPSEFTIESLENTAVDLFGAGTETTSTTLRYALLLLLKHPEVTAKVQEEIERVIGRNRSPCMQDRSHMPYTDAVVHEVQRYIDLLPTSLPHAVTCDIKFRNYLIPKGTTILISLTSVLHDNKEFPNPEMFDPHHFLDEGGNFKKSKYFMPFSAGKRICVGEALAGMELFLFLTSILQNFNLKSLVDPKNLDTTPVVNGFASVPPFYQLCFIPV
Procedure, shortened: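 Luminescence, after 20 min with luciferin detection reagent, reflected CYP2C9 turnover during a 1 h NADPH-driven reaction at 37C. Enzyme-substrate mix contained 0.4% bovine serum albumin and was preincubated with compound 10 min at room temperature.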

[6] = Primary qHTS for small molecule stabilizers of the endoplasmic reticulum resident proteome: Secreted ER Calcium Modulated Protein (SERCaMP) assay (AID 1508630)
Procedure, shortened: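 GLuc-SERCaMP-expressing SH-SY5Y cells, pretreated 16 h with compound, are challenged with thapsigargin to empty ER calcium stores; after 4 h, coelenterazine is added directly to the medium and luminescence is imaged.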

[7] = A High-Content qHTS Against Drug Library for the Identification of Small Molecules that Inhibit DYT1 Early Onset Primary Dystonia-Associated Cell Pathology (AID 1645839; calls by dose curve; also: series mostly up to about 46 µM)
Procedure, shortened: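 In this high-content image screen, delE TorsinA mislocalization in inducible Flp-In 293 cells is scored as %pathology, with cell count serving as the counterscreen. Compound exposure lasts 48 h under tetracycline induction in reduced-serum medium.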

With `Cc1cccc(C)c1OCC(=O)N[C@@H](Cc1ccccc1)[C@@H](O)C[C@H](Cc1ccccc1)NC(=O)[C@H](C(C)C)N1CCCNC1=O` the Potency [1] was “inactive”, the Potency [2] was 39.8 µM (active) and the max response [3] was -5.9% (inactive). For the same molecule, the Potency [4] was 13.8 µM (active) and the Potency [5] was 17.4 µM (active).
With `CC(C)c1nc(CN(C)C(=O)N[C@H](C(=O)N[C@@H](Cc2ccccc2)C[C@H](O)[C@H](Cc2ccccc2)NC(=O)OCc2cncs2)C(C)C)cs1` the Potency [1] was “inactive” and the Potency [6] was “inactive”.
For `S=c1nc[nH]c2nc[nH]c12`, the Potency [1] was “inactive”, the Potency [6] was “inactive” and the Potency [7] was “inactive”. For the same molecule, the Potency [4] was “inactive” and the Potency [5] was 19.5 µM (active).
With `C=CCc1cc(OC)c(O)c(C(=O)NCCO)c1` the Potency [1] was “inactive”, the Potency [6] was “inactive” and the Potency [7] was “inactive”. The Potency [4] was “inactive” and the Potency [5] was “inactive”.
In the case of `CCCOc1ccc2nc(NC(=O)OC)[nH]c2c1`, the Potency [1] is reported as “inactive”, the Potency [6] is reported as “inactive” and the Potency [7] is reported as “inactive”. For the same molecule, the Potency [4] was “inactive” and the Potency [5] was “inactive”.
In the case of `CC(C)Oc1ccc2c(=O)c(-c3ccccc3)coc2c1`, the Potency [1] is reported as “inactive”, the Potency [6] is reported as “inactive” and the Potency [7] is reported as “inactive”. The Potency [4] was “inactive” and the Potency [5] was 13.8 µM (active) and 21.9 µM (active).
With `CCCCc1ccc2nc(NC(=O)OC)[nH]c2c1` the Potency [1] was “inactive”, the Potency [6] was “inactive” and the Potency [7] was “inactive”. The Potency [5] was “inactive”.
In the case of `CN(C)C(=O)COC(=O)Cc1ccc(OC(=O)c2ccc(N=C(N)N)cc2)cc1`, the Potency [1] is reported as “inactive”, the Potency [6] is reported as “inactive” and the Potency [7] is reported as “inactive”. The Potency [4] was “inactive” and the Potency [5] was “inactive”.
For `N=C(N)c1ccc2cc(OC(=O)c3ccc(N=C(N)N)cc3)ccc2c1`, the Potency [1] was “inactive”, the Potency [6] was “inactive” and the Potency [7] was “inactive”. For the same molecule, the Potency [4] was “inactive” and the Potency [5] was “inactive”.
In the case of `COC(=O)[C@H](Cc1ccccc1)NC(=O)[C@@H](N)CC(=O)O` (H-Asp-Phe-OMe), the Potency [1] is reported as “inactive”, the Potency [6] is reported as “inactive” and the Potency [7] is reported as “inactive”. For the same molecule, the Potency [4] was “inactive” and the Potency [5] was “inactive”.
With `CC[C@]1(O)C[C@H]2CN(CCc3c([nH]c4ccccc34)[C@@](C(=O)OC)(c3cc4c(cc3OC)N(C=O)[C@H]3[C@@](O)(C(=O)OC)[C@H](OC(C)=O)[C@]5(CC)C=CCN6CC[C@]43[C@@H]65)C2)C1` the Potency [1] was “inactive”, the Potency [6] was “inactive” and the Potency [7] was “inactive”. For the same molecule, the Potency [5] was “inactive”.
With `Cc1nccn1CC1CCc2c(c3ccccc3n2C)C1=O` (stereo unspecified) the Potency [1] was “inactive”, the Potency [6] was “inactive” and the Potency [7] was “inactive”. For the same molecule, the Potency [4] was 11 µM (active) and 13.5 µM (active) and the Potency [5] was “inactive”.
With `N=C(N=C(N)N)N1CCOCC1` the Potency [1] was “inactive”, the Potency [6] was “inactive” and the Potency [7] was “inactive”. For the same molecule, the Potency [4] was “inactive” and the Potency [5] was “inactive”.
In the case of `Nc1ncn([C@H]2C[C@H](O)[C@@H](CO)O2)c(=O)n1`, the Potency [1] is reported as “inactive”, the Potency [6] is reported as “inactive” and the Potency [7] is reported as “inactive”. The Potency [4] was “inactive” and the Potency [5] was “inactive”.
With `NC(=O)Cc1cccc(C(=O)c2ccccc2)c1N` the Potency [1] was “inactive”, the Potency [6] was “inactive” and the Potency [7] was “inactive”. The Potency [4] was “inactive” and the Potency [5] was “inactive”.
In the case of `Cc1cc(=O)oc2cc(O)ccc12`, the Potency [1] is reported as “inactive”, the Potency [6] is reported as “inactive” and the Potency [7] is reported as “inactive”. The Potency [4] was “inactive” and the Potency [5] was “inactive”.
In the case of `CC(C)C[C@H](NC(=O)[C@H](Cc1ccccc1)NC(=O)c1cnccn1)B(O)O`, the Potency [1] is reported as “inactive”, the Potency [6] is reported as “inactive” and the Potency [7] is reported as “inactive”. For the same molecule, the Potency [4] was “inactive” and the Potency [5] was “inactive”.
For `O=C(NC(Cc1cc(=O)[nH]c2ccccc12)C(=O)O)c1ccc(Cl)cc1` (stereo unspecified), the Potency [1] was “inactive”, the Potency [6] was “inactive” and the Potency [7] was “inactive”. For the same molecule, the Potency [4] was “inactive” and the Potency [5] was “inactive”.
For `CC(C)[C@H](N)C(=O)OCCOCn1cnc2c(=O)[nH]c(N)nc21`, the Potency [1] was “inactive”, the Potency [6] was “inactive” and the Potency [7] was “inactive”. The Potency [4] was “inactive” and the Potency [5] was “inactive”.
For `Clc1ccc(C(Cn2ccnc2)OCc2ccc(Sc3ccccc3)cc2)c(Cl)c1` (stereo unspecified), the Potency [1] was “inactive”, the Potency [6] was “inactive” and the Potency [7] was “inactive”. For the same molecule, the Potency [4] was 0.155 µM (active) and the Potency [5] was 2.75 µM (active).
For `COc1cc2c(N3CCN(C(=O)Nc4ccc(OC(C)C)cc4)CC3)ncnc2cc1OCCCN1CCCCC1`, the Potency [1] was “inactive”, the Potency [6] was “inactive” and the Potency [7] was “inactive”. The Potency [4] was 12.3 µM (active) and the Potency [5] was “inactive”.
In the case of `COCCCOc1ccnc(CS(=O)c2nc3ccccc3[nH]2)c1C` (stereo unspecified), the Potency [1] is reported as 39.8 µM (active) and inactive, the Potency [6] is reported as “inactive” and the Potency [7] is reported as “inactive”. The Potency [4] was “inactive” and the Potency [5] was “inactive and 15.1 µM (active)”.
For `Cc1nc2n(c(=O)c1CCN1CCC(c3noc4cc(F)ccc34)CC1)CCCC2`, the Potency [1] was “inactive”, the Potency [6] was “inactive” and the Potency [7] was “inactive”. The Potency [4] was 2.75 µM (active) and the Potency [5] was “inactive”.
For `O=C(O)CCNC(=O)c1ccc(N=Nc2ccc(O)c(C(=O)O)c2)cc1`, the Potency [1] was “inactive”, the Potency [6] was “inactive” and the Potency [7] was “inactive”. For the same molecule, the Potency [4] was “inactive” and the Potency [5] was “inactive”.
With `c1ccc2[nH]c(-c3cscn3)nc2c1` the Potency [1] was “inactive”, the Potency [6] was “inactive” and the Potency [7] was “inactive”. For the same molecule, the Potency [5] was “inactive”.
With `CCC1=C(C)CN(C(=O)NCCc2ccc(S(=O)(=O)NC(=O)NC3CCC(C)CC3)cc2)C1=O` (stereo unspecified) the Potency [1] was “inactive”, the Potency [6] was “inactive” and the Potency [4] was “inactive”.
In the case of `Cc1ccc(Nc2nccc(N(C)c3ccc4c(C)n(C)nc4c3)n2)cc1S(N)(=O)=O`, the Potency [1] is reported as “inactive”, the Potency [6] is reported as “inactive” and the Potency [7] is reported as “inactive”. For the same molecule, the Potency [5] was 15.5 µM (active).
